Data: PubChem BioAssay (NCI)
About 83,000 compounds went through this panel and 20% of them were active in at least one assay; those are over-represented in the sample as a whole.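 48-hour exposure, single concentration, 96-well plates; percent growth endpoint where 0 means no net growth. Active: below 10.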 Unmarked numbers belong to inactive results. Active and inactive are the calls of the source.

System: EKVX NSCLC
Assay: NCI-60 one-dose screen, 48 h (100 = growth as untreated, 0 = no growth, -100 = all killed)
Conditions: 10 µM unless noted

Row | Compound | growth
1 | CCCCCCCC[C@@H]1N[C@@H](C(=O)OC)Cc2c1[nH]c1ccccc21 | 92%
2 | COC(=O)c1cc(N=C2NC(=O)/C(=C/C=C/c3ccccc3)S2)ccc1O | 53.7%
3 | CSc1nnc(-c2cc3c([nH]c4ccccc43)c(-c3cccc(O)c3)n2)n1-c1ccccc1 | 45.8%
4 | Cc1ccc(-c2nc([P+](c3ccccc3)(c3ccccc3)c3ccccc3)c(S(=O)(=O)c3ccc(C)cc3)o2)cc1 | 22.6%
5 | O=S(=O)(NCCNc1nccc(-c2c(-c3ccc(F)c(O)c3)nc3occn23)n1)c1ccc(Cl)cc1 | 104%
6 | COc1ccc2c(c1)c(-c1nc(-c3c[nH]c4ccncc34)cs1)cn2C | -53.3% (active)
7 | CC(C)c1ccc(C(=O)Nc2nc3ccc(O)c(CN(C)C)c3s2)cc1 | 95.8%
8 | O=C1Nc2ccccc2/C1=C/c1nc2ccccc2c(=O)[nH]1 | 80.6%
9 | O=C(c1ccccc1)c1ccc(C2CCCCC2)cc1 | 81.9%
10 | C=CC(=O)N1CCN(c2cccc(Oc3nccc(Nc4nnc(-c5ccc(Br)cc5)s4)n3)c2)CC1 | 93.9%
11 | O=C1C(Cl)=C(Nc2ccc(S(=O)(=O)N3CCOCC3)cc2)C(=O)c2ccccc21 | 53.5%
12 | CCOC(=O)C1=C(C)NC(=O)NC1c1c(Cl)n(CCCl)c2ccccc12 (stereo not given) | 97.8%
13 | CCCC/C=C/[C@@H]1C[C@H]1CCO | 101%
14 | C=C(CBr)[C@@H]1CC[C@]2(C(=O)O)CC[C@]3(C)[C@H](CC[C@@H]4[C@@]5(C)CCC(=O)C(C)(C)[C@@H]5CC[C@]43C)[C@@H]12 | 86.5%
15 | CC/C=C\C[C@H](O)C/C=C1/C(=O)C=C[C@@H]1C/C=C\CCCC(=O)N(C)C | 22.9%
16 | CNC(=O)c1[nH]cc(-c2ccc(OC)cc2)c1-c1cc(OC)c2c(c1OC)OCO2 | 96.8%
17 | O=C(/C=C/c1cccs1)Nc1ncc(Cc2ccccc2F)s1 | 26.1%
18 | CCCn1cc2c(=O)nc3sc(Cc4ccccc4)c(C)n3c2n1 | 104%
19 | CCC(C)N(CCNc1cc(OC)cc2cccnc12)CC(C)C (stereo not given) | 95.5%
20 | C1CCC([PH+](C2CCCCC2)C2CCCCC2[PH+](C2CCCCC2)C2CCCCC2)CC1.[Au].[CH-]1CCCCC1C1CCCC[N-]1 (stereo not given) | -77.6% (active)

Row | Compound | growth
21 | O=C1/C(=C/c2ccccc2Br)COc2ccc(O)cc21 | 96.6%
22 | O=C(Nc1ccccc1O)c1ccc(CNC(=O)c2sccc2Nc2ccnc(C(F)(F)F)c2)cc1 | 59.2%
23 | N#Cc1c(-c2ccc(Cl)cc2)nc(NN2C(=O)c3ccccc3C2=O)nc1N1CCOCC1 | 103%
24 | O=C(OC(CO)C(=O)NC12CC3CC(CC(C3)C1)C2)c1ccc(Cl)cc1 (stereo not given) | 96.9%
25 | COc1ccc(/C=N/C2=C(C#N)C(c3ccccc3)c3ccc4ccccc4c3O2)cc1 (stereo not given) | 42.9%
26 | CC(C)c1ccc(C(=O)Nc2sc3c(c2C(N)=O)CCC(=O)C3)cc1 | 16.1%
27 | N=C(N)c1ccc(-c2ccc(-c3ccc(Cl)cc3Cl)s2)cc1 | 63.5%
28 | O=C(/C=C/c1cccc(Cl)c1)c1ccc(Nc2nc(Nc3ccc(F)cc3)nc(Nc3ccc(Cl)cc3)n2)cc1 | 139%
29 | COc1c(B(O)O)cccc1-c1nc2c(F)cc3[nH]ncc3c2c2c1CCCC2 | 7.37% (active)
30 | N#Cc1ccc(O)c(C2=NCC(c3ccccc3)O2)c1 (stereo not given) | 37.1%
31 | COC(=O)c1nc(-c2ccccc2)oc1S(=O)(=O)Cc1ccccc1 | 119%
32 | OCCn1cc(-c2nc(-c3c[nH]c4ncccc34)cs2)c2cc(F)ccc21 | 37.2%
33 | O=[N+]([O-])c1cccc(-c2nc3cc4nc5ccccc5[nH]c4cc3n2)c1 | 99.7%
34 | CN(C)c1ccc(C(=O)OCCCCCCl)cc1 | 96.9%
35 | CC(C)COc1nc2c(c(=O)n(C)c(=O)n2C)n1C | 95.1%
36 | Nc1nc(-c2ccc(Cl)cc2)nc2c1sc(=S)n2-c1ccccc1 | 40.7%
37 | Cc1ccc(NC(=O)c2sc3nc(C)c(Br)c(C)c3c2N)cc1 | 61.9%
38 | Cc1cc(N2CCCCC2)cc(C)c1-c1csc(NC(=O)c2ccncc2)n1 | 32.9%
39 | CCN1C(=S)N(c2ccccc2)C2C1NN=c1s/c(=C3\C(=O)N(C(C)C)c4ccccc43)c(=O)n12 (stereo not given) | 101%
40 | O=C(N(c1ccccc1)c1ccccc1)n1cc(I)c2nc(Cl)nc(Cl)c21 | 71.1%

System: SN12C renal
Assay: as above
Conditions: 10 µM unless noted

Row | Compound | growth
41 | CCCCCCCC[C@@H]1N[C@@H](C(=O)OC)Cc2c1[nH]c1ccccc21 | 97.4%
42 | COC(=O)c1cc(N=C2NC(=O)/C(=C/C=C/c3ccccc3)S2)ccc1O | 38.6%
43 | CSc1nnc(-c2cc3c([nH]c4ccccc43)c(-c3cccc(O)c3)n2)n1-c1ccccc1 | 43.7%
44 | Cc1ccc(-c2nc([P+](c3ccccc3)(c3ccccc3)c3ccccc3)c(S(=O)(=O)c3ccc(C)cc3)o2)cc1 | 3.91% (active)
45 | O=S(=O)(NCCNc1nccc(-c2c(-c3ccc(F)c(O)c3)nc3occn23)n1)c1ccc(Cl)cc1 | 80.7%
46 | COc1ccc2c(c1)c(-c1nc(-c3c[nH]c4ccncc34)cs1)cn2C | -72% (active)
47 | CC(C)c1ccc(C(=O)Nc2nc3ccc(O)c(CN(C)C)c3s2)cc1 | 90.7%
48 | O=C1Nc2ccccc2/C1=C/c1nc2ccccc2c(=O)[nH]1 | 89.5%
49 | O=C(c1ccccc1)c1ccc(C2CCCCC2)cc1 | 90.7%
50 | C=CC(=O)N1CCN(c2cccc(Oc3nccc(Nc4nnc(-c5ccc(Br)cc5)s4)n3)c2)CC1 | 78.7%
51 | O=C1C(Cl)=C(Nc2ccc(S(=O)(=O)N3CCOCC3)cc2)C(=O)c2ccccc21 | 78.4%
52 | CCOC(=O)C1=C(C)NC(=O)NC1c1c(Cl)n(CCCl)c2ccccc12 (stereo not given) | 101%
53 | CCCC/C=C/[C@@H]1C[C@H]1CCO | 94.3%
54 | C=C(CBr)[C@@H]1CC[C@]2(C(=O)O)CC[C@]3(C)[C@H](CC[C@@H]4[C@@]5(C)CCC(=O)C(C)(C)[C@@H]5CC[C@]43C)[C@@H]12 | 72.5%
55 | CC/C=C\C[C@H](O)C/C=C1/C(=O)C=C[C@@H]1C/C=C\CCCC(=O)N(C)C | -9.16% (active)
56 | CNC(=O)c1[nH]cc(-c2ccc(OC)cc2)c1-c1cc(OC)c2c(c1OC)OCO2 | 96.8%
57 | O=C(/C=C/c1cccs1)Nc1ncc(Cc2ccccc2F)s1 | 41.3%
58 | CCCn1cc2c(=O)nc3sc(Cc4ccccc4)c(C)n3c2n1 | 104%
59 | CCC(C)N(CCNc1cc(OC)cc2cccnc12)CC(C)C (stereo not given) | 101%
60 | C1CCC([PH+](C2CCCCC2)C2CCCCC2[PH+](C2CCCCC2)C2CCCCC2)CC1.[Au].[CH-]1CCCCC1C1CCCC[N-]1 (stereo not given) | -47.3% (active)

Row | Compound | growth
61 | O=C1/C(=C/c2ccccc2Br)COc2ccc(O)cc21 | 49.5%
62 | O=C(Nc1ccccc1O)c1ccc(CNC(=O)c2sccc2Nc2ccnc(C(F)(F)F)c2)cc1 | 57.8%
63 | N#Cc1c(-c2ccc(Cl)cc2)nc(NN2C(=O)c3ccccc3C2=O)nc1N1CCOCC1 | 99.9%
64 | O=C(OC(CO)C(=O)NC12CC3CC(CC(C3)C1)C2)c1ccc(Cl)cc1 (stereo not given) | 109%
65 | COc1ccc(/C=N/C2=C(C#N)C(c3ccccc3)c3ccc4ccccc4c3O2)cc1 (stereo not given) | 38%
66 | CC(C)c1ccc(C(=O)Nc2sc3c(c2C(N)=O)CCC(=O)C3)cc1 | 2.75% (active)
67 | N=C(N)c1ccc(-c2ccc(-c3ccc(Cl)cc3Cl)s2)cc1 | 16%
68 | O=C(/C=C/c1cccc(Cl)c1)c1ccc(Nc2nc(Nc3ccc(F)cc3)nc(Nc3ccc(Cl)cc3)n2)cc1 | 136%
69 | COc1c(B(O)O)cccc1-c1nc2c(F)cc3[nH]ncc3c2c2c1CCCC2 | 15.8%
70 | N#Cc1ccc(O)c(C2=NCC(c3ccccc3)O2)c1 (stereo not given) | 41.7%
71 | COC(=O)c1nc(-c2ccccc2)oc1S(=O)(=O)Cc1ccccc1 | 93.5%
72 | OCCn1cc(-c2nc(-c3c[nH]c4ncccc34)cs2)c2cc(F)ccc21 | 80.3%
73 | O=[N+]([O-])c1cccc(-c2nc3cc4nc5ccccc5[nH]c4cc3n2)c1 | 108%
74 | CN(C)c1ccc(C(=O)OCCCCCCl)cc1 | 96%
75 | CC(C)COc1nc2c(c(=O)n(C)c(=O)n2C)n1C | 99.8%
76 | Nc1nc(-c2ccc(Cl)cc2)nc2c1sc(=S)n2-c1ccccc1 | 53.2%
77 | Cc1ccc(NC(=O)c2sc3nc(C)c(Br)c(C)c3c2N)cc1 | 70.5%
78 | Cc1cc(N2CCCCC2)cc(C)c1-c1csc(NC(=O)c2ccncc2)n1 | 49.1%
79 | CCN1C(=S)N(c2ccccc2)C2C1NN=c1s/c(=C3\C(=O)N(C(C)C)c4ccccc43)c(=O)n12 (stereo not given) | 55.1%
80 | O=C(N(c1ccccc1)c1ccccc1)n1cc(I)c2nc(Cl)nc(Cl)c21 | 34.8%
